Inconclusive results are not listed. Activity calls are given as the source filed them. Unless noted, calls follow the shape of the dose curve; as a rule, active = well fitted curve in the direction sought with a large enough effect; inconclusive = small, poorly fitted or top-dose-only effect, or another doubt; inactive = no such curve, though single readings can be large; an effect the other way counts as inactive or inconclusive.
How the values were obtained:
[1] = AP1 Signaling Pathway (AID 357; active = well fitted curve in either direction with a large enough effect, not every such curve was filed as active;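 also: ME-180 reporter cells stimulated with EGF at its EC50 level; % is scaled to controls: 0 for no effect and ±100 for the full control effect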); settings: ME-180 (cervical carcinoma) AP-1-bla reporter, EGF-induced, beta-lactamase ratio, 5 h; at 38 µM (top of the series)
Procedure, shortened: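 AP-1-bla ME-180 cells, Opti-MEM + 0.5% dialyzed FBS, plated overnight 37 °C. Cpd titration + EC50 EGF, 5 h 37 °C. CCF4 2.5 h RT; ex 405, em 460/530 ratio → %activity, AC50.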

[2] = molecular target: Cytochrome P450 1A2 (Homo sapiens) (UniProt P05177); assay: p450-cyp1a2 (AID 410; calls by dose curve;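 also: -100% = full effect of reference inhibitor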)
Procedure, shortened: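 Human CYP1A2 (20nM) demethylated Luciferin-ME at its Km (100uM) in 100mM KPO4. After 10 min compound preincubation, NADPH regeneration ran the reaction 60 min at room temperature. Luciferin was read by luminescence, normalized to 57 uM furafylline.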

[3] = NFAT Signaling Pathway (AID 444; active = well fitted curve in either direction with a large enough effect, not every such curve was filed as active;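 also: carbachol stimulus at about its EC50 of 1 µM final; % is scaled to controls: 0 for no effect and ±100 for the full control effect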); settings: Jurkat NFAT-bla M1, carbachol, beta-lactamase ratio, 5 h; at 38 µM (top of the series)
Procedure, shortened: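 Read-out: CCF4 FRET ratio (460 nm/530 nm) after 1 h RT dye loading, used for %activity and AC50 from titration series. Cells: Jurkat NFAT-β-lactamase/M1 line, treated with compound plus 1 uM carbachol for 5 h, 37 °C.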

[4] = molecular target: Glucocorticoid receptor (Homo sapiens) (UniProt P04150); assay: GR-GFP Redistribution (AID 450;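 active = compounds whose dose series gives a full or clear partial fitted curve of increased nuclear translocation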; also: potency is read from the fitted curve at half-maximal effect); settings: U2OS GR-GFP nuclear translocation, laser cytometry, 2 h
Sequence of Glucocorticoid receptor (Homo sapiens) (P04150 whole entry, looked up, the tested form may be a part): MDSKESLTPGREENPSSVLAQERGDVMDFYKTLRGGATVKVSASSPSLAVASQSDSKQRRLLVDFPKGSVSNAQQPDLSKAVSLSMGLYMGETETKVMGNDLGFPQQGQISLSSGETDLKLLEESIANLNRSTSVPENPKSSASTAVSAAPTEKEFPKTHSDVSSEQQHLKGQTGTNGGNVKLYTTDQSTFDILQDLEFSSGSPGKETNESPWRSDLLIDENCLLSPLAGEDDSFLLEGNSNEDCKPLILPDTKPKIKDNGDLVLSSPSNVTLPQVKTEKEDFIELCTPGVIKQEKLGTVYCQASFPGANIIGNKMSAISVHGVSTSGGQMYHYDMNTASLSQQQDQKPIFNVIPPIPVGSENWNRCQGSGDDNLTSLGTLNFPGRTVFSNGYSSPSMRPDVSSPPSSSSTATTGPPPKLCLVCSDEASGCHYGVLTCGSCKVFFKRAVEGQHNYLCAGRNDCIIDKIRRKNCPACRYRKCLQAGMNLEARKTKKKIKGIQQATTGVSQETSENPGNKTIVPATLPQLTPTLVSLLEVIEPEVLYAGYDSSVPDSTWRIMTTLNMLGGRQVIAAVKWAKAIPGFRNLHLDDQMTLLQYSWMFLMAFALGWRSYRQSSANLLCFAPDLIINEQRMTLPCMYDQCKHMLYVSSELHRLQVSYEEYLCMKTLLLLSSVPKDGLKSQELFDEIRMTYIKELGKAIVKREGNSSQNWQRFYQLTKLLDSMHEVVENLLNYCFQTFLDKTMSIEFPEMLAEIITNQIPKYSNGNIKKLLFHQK

[5] = molecular target: Glucocorticoid receptor (Homo sapiens) (UniProt P04150); assay: GR-EFC Redistribution (AID 451; calls by dose curve; also: potency is read from the fitted curve at half-maximal effect); settings: CHO-K1 GR-EFC translocation, beta-gal luminescence, 2 h
Procedure, shortened: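 Translocation of GR-ED fusion to nuclear EA restores b-gal, read by luminescence after 1 h room-temperature detection. Engineered CHO-K1 biosensor cells, 1,000/well, exposed 2 h at 37 C to titrations up to 46 uM final.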

[6] = molecular target: Mitogen-activated protein kinase 10 (Mus musculus) (UniProt Q61831); assay: JNK3 AlphaScreen Assay (AID 530; active = well fitted curve in either direction with a large enough effect, not every such curve was filed as active;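 also: kinase came from lysate of stimulated human HepG2 cells; signal reports phosphorylation of biotinylated GST-cJun 1-79 at Ser73 with 10 µM ATP; % is scaled to controls: 0 for no effect and ±100 for the full control effect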)
Procedure, shortened: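 Room-temperature AlphaScreen kinase assay; pre-activated HepG2 lysate as JNK3 source, biotin-GST-cJun(1-79) substrate, 10 uM ATP, compound 15 min preincubation.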

[7] = molecular target: Guanine nucleotide-binding protein G(i) subunit alpha-1 (Homo sapiens) (UniProt P63096); assay: qHTS Assay for Inhibitors of RGS12 GoLoco Motif Activity (Green Fluorophore) (AID 879);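 also: 0% = labeled peptide with Gαi1 and full inhibition = labeled peptide alone without protein; negative values mean loss of peptide binding seen as reduced polarization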
Sequence of Guanine nucleotide-binding protein G(i) subunit alpha-1 (Homo sapiens) (P63096 whole entry, looked up): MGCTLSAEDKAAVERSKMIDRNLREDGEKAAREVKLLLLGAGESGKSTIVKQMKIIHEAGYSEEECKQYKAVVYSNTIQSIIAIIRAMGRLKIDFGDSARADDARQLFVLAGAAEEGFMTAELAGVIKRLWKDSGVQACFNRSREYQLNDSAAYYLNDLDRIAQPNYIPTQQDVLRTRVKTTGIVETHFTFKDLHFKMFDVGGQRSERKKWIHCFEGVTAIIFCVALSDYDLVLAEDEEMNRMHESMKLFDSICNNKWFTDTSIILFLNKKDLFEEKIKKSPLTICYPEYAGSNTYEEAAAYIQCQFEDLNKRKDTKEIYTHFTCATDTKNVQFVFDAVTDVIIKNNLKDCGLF
Procedure, shortened: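 Fluorescence polarization assay: 50 nM Gαi1 with 10 nM FITC-labeled RGS12 GoLoco peptide in 10 mM Tris pH 7.5, 150 mM NaCl, 0.1 mM GDP, 0.05% NP40, 10 min at room temperature with compound.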

[8] = qHTS Assay for Identification of Small Molecule Agonists for Thrombopoietin (TPO) Signaling Pathway (AID 917); also: % is scaled to controls: 0 for no effect and ±100 for the full control effect
Procedure, shortened: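 Murine Ba/F3 cells stably expressing human TPO receptor and a Glycoprotein IIb promoter–luciferase reporter were IL-3-starved overnight, then treated with compounds plus TPO (26 pM final, its EC50) for 24 hrs at 37 C; luminescence was read.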

[9] = molecular target: Muscarinic acetylcholine receptor M1 (Rattus norvegicus) (UniProt P08482); assay: qHTS Assay for Antagonists of Acetylcholine Muscarinic M1 Receptor: Measurement of IP-One Response (AID 944); also: nearly all actives have a fitted effect of over 75% in size
Sequence of Muscarinic acetylcholine receptor M1 (Rattus norvegicus) (P08482 whole entry, looked up): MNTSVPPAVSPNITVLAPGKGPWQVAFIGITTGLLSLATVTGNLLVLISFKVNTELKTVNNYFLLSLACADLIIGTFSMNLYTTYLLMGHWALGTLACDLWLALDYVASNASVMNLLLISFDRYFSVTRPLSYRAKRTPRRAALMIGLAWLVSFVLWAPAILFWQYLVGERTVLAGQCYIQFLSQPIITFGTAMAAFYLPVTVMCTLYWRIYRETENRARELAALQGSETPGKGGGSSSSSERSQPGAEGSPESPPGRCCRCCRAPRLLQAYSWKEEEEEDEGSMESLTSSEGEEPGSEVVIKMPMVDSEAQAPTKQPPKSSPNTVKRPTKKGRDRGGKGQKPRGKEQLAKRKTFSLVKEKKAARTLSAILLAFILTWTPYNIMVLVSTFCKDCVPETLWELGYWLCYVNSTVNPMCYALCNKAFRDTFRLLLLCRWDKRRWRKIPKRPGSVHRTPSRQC
Procedure, shortened: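 CHO cells expressing rat M1 receptor, recovered overnight, were pre-incubated 10 min with compound, then stimulated 30 min with carbachol at EC80 (200 nM) in LiCl-containing buffer, pH 7.4. IP1 accumulation was read by HTRF (620/665 nm).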

[10] = molecular target: Pyruvate kinase (Leishmania mexicana) (UniProt Q27686); assay: qHTS Validation Assay for Inhibitors of Leishmania Mexicana Pyruvate Kinase (AID 945);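 also: 0% = DMSO only neutral control wells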
Sequence of Pyruvate kinase (Leishmania mexicana) (Q27686 2-499 E452W): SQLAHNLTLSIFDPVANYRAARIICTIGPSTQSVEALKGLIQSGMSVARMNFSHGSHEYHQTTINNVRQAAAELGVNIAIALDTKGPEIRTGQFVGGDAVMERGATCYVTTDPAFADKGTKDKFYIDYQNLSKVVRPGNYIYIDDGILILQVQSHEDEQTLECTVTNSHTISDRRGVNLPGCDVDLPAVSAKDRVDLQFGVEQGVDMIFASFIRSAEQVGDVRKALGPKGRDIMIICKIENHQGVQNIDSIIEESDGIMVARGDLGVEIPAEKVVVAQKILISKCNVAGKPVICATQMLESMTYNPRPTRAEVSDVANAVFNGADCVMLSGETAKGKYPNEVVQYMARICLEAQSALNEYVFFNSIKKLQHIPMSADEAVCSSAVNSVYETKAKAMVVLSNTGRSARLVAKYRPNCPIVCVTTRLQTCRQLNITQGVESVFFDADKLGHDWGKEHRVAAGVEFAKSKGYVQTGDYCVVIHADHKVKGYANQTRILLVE
Procedure, shortened: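 Eight-point qHTS titrations in triplicate, data normalized to DMSO neutral control. Reaction: 0.2 nM LmPYK E451W mutant, 0.5 mM PEP, 0.1 mM ADP, 7 mM MgCl2, pH 7.2, one hour at room temperature; luminescent ATP detection.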

[11] = molecular target: Pyruvate kinase PKM (Homo sapiens) (UniProt P14618); assay: qHTS Assay for Activators of Human Muscle Pyruvate Kinase (AID 954; active = well fitted curve in the direction sought with a large enough effect, not every such curve was filed as active;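 also: 0% = uninhibited enzyme and -100% = no enzyme or full thiadiazolimine inhibition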)
Sequence of Pyruvate kinase PKM (Homo sapiens) (P14618 whole entry, looked up): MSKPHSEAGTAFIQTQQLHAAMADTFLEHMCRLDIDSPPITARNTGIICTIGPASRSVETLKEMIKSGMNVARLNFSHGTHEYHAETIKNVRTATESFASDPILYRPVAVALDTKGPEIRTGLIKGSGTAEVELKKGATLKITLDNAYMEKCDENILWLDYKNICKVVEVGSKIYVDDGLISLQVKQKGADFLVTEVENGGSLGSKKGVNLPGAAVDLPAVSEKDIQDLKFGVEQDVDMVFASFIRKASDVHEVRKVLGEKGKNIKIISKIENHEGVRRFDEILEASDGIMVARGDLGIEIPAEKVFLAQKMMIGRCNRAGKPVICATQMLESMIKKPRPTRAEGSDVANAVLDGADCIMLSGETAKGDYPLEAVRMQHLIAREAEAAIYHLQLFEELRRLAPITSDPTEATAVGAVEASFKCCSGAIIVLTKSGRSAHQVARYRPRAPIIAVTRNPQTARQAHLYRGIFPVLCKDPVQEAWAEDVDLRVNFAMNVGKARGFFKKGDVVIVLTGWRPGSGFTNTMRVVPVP
Procedure, shortened: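 Reaction: 0.1 nM purified PKM2 with 0.5 mM phosphoenolpyruvate and 0.1 mM ADP, room temperature, 1 h. Readout: luciferase-based ATP luminescence after stop reagent. Activators judged against a 0.3 nM enzyme column.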

[12] = molecular target: alpha-glucosidase (Oryza sativa, rice) (UniProt Q653V4); assay: Counterscreen for Glucocerebrosidase Inhibitors: qHTS Assay for Rice alpha-Glucosidase at pH 5.0 (AID 997);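 also: 0% = full activity with enzyme and -100% = basal without enzyme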
Procedure, shortened: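 Rice alpha-glucosidase (4 nM final) with 400 uM 4-methylumbelliferyl-alpha-D-glucopyranoside in citrate buffer pH 5.0, 20 min at room temperature, stopped at pH 10; fluorescence 365/440 nm, compounds 0.7 nM–77 uM, AC50 from Hill fits.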

[13] = Cytometric Cell-Based qHTS for Inhibitors of the mTORC1 Signaling Pathway in MEF (Tsc2-/-, p53-/-) Cells (AID 2660);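 also: Tsc2 and p53 null MEFs carrying empty vector with compound for 24 h; percent of cells above a phospho-rpS6 to PI ratio cutoff in each well; plate controls were DMSO for no effect and rapamycin for full effect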
Procedure, shortened: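 Cells are plated, treated with compound for 24 hrs at 37 degree Celsius, then fixed, blocked and immunostained for phospho-rpS6 Ser235/236. Propidium iodide counterstain follows. Per-well % positive cells is derived from the PI-normalized phospho-S6 signal.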

[14] = High Content Imaging Cell-Based qHTS for Inhibitors of the mTORC1 Signaling Pathway in MEF (Tsc2-/-, p53-/-) Cells (AID 2666); settings: at 38.3 µM (top of the series);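 also: percent of cells scored positive for phospho-rpS6 Ser235/236 immunostaining by imaging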
Procedure, shortened: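 Cells were plated, dosed with compound after 24 hrs, and incubated another 24 hrs at 37 degree Celsius. Fixed cells were immunostained for phospho-rpS6 Ser235/236 and counterstained, and the normalized signal was scored as % active cells against rapamycin and DMSO controls.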

[15] = High Content Imaging Cell-Based qHTS for Inhibitors of the mTORC1 Signaling Pathway in MEF Cells (AID 2667);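 also: Tsc2-/- p53-/- MEFs stably re-expressing wild-type Tsc2 exposed 24 h; plate controls were DMSO wells for no effect and rapamycin control wells for full effect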
Procedure, shortened: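 Immunofluorescence for rpS6 phosphorylation in MEFs of Tsc2-/-, p53-/- background rescued with WT Tsc2. Compound exposure lasted 24 hrs. Inhibition was scored against rapamycin-treated control wells.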

[16] = Cytometry Cell-Based qHTS for Inhibitors of the mTORC1 Signaling Pathway in MEF cells (AID 2668);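 also: Tsc2-/- p53-/- mouse embryonic fibroblasts stably re-expressing wild-type Tsc2; percent cells positive for phospho-rpS6 Ser235/236 relative to propidium iodide stain; plate controls were DMSO wells for no effect and 7.5 nM rapamycin control wells for full effect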
Procedure, shortened: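 WT MEFs (Tsc2-/-, p53-/- stably re-expressing WT Tsc2) in DMEM + 10% FBS received compounds 24 hrs after plating, for 24 hrs at 37 degree Celsius. Fixed cells stained with Alexa-488 anti-phospho-rpS6 Ser235/236 and propidium iodide; laser-scanning cytometry read-out.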

[17] = molecular target: Ubiquitin carboxyl-terminal hydrolase 2 (Homo sapiens) (UniProt O75604); assay: qHTS Validation Assay for Inhibitors of Ubiquitin-specific Protease USP2a Using CHOP2 as the Reporter (AID 463106);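 also: plate controls were DMSO for no effect and full inhibition by NEM for full effect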
Procedure, shortened: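 10nM USP2 core + cpd, 30min RT; add 25nM Ub-CHOP2/25nM substrate; 60min RT; FI 485/531nm. Buffer Tris pH 8.0, CaCl2, BME, CHAPS. Norm. to NEM = 100% inhibition; time-zero read flags fluorescent artifacts.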

[18] = molecular target: DNA polymerase III PolC-type (Bacillus subtilis (strain 168)) (UniProt P13267); assay: qHTS Validation Assay for the Inhibitors of DNA Replication in Gram-Positive Bacteria (AID 485295);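 also: PicoGreen fluorescence of double-stranded DNA made on primed circular M13 template; 0% = DMSO wells and -100% = EDTA-quenched background wells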
Procedure, shortened: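 Reconstituted B. subtilis holoenzyme (Pol III, beta clamp, SSB, primase) was preincubated with compound at room temperature, then given single-stranded circular M13Gori plus dNTPs and NTPs. EDTA-containing PicoGreen stopped the reaction, and dsDNA product was read by fluorescence.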

[19] = molecular target: Tumor susceptibility gene 101 protein (Homo sapiens) (UniProt Q99816); assay: qHTS Validation Assay for Iinhibitors of HIV-1 Budding by Blocking the Interaction of PTAP/TSG101 (AID 485342; calls by dose curve; also: 0% is about no effect)
Procedure, shortened: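 Tsg101 binding domain (10 uM final) in pH 7.5 HEPES/NaCl/Tween 20/EDTA/TCEP buffer was mixed with pin-transferred compounds, then FITC-labeled PTAP peptide (50 nM final) was added; after 20 min at r.t., fluorescence polarization was read.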

[20] = qHTS Validation Assay to Find Inhibitors of Chronic Active B-Cell Receptor Signaling (AID 485345; active = well fitted curve in the direction sought with a large enough effect in the main read-out, with a control signal flat, not every such curve was filed as active;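 also: 0% = untreated basal cells and 100% = 10 µM MG-132 proteasome inhibitor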)
Procedure, shortened: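 Read-out: ratio of filter-corrected green (IkappaBalpha fusion) to red (native) luciferase signal in doxycycline-induced TMD8 cells after 4 h at 37C. Titration spanned 46 uM–3 nM; Data were normalised to basal cells and 10 uM MG-132 wells.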

[21] = molecular target: Beta-2 adrenergic receptor (Homo sapiens) (UniProt P07550); assay: qHTS validation assay of beta-arrestin-biased ligands of beta2-adrenergic receptor (AID 485366); also: 0% is about no effect
Procedure, shortened: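 Values derive from curve-fitted %Activity of a luminescent beta-arrestin recruitment reporter; compounds tested up to 46 microM on Tango cells for 18 hr at 37 degrees C, 5% CO2.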

[22] = molecular target: Thioredoxin reductase 1, cytoplasmic (Rattus norvegicus) (UniProt O89049); assay: qHTS Assay for Substrates of Mammalian Selenoprotein Thioredoxin Reductase 1 (TrxR1) (AID 488772);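 also: NADPH fluorescence in the first read after selenite addition and not the 8 min delta; 0% is about no effect; a drop in NADPH fluorescence below the no-compound background marks a TrxR1 substrate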
Procedure, shortened: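 Quantitative HTS in Tris-HCl buffer at pH 7.5 with EDTA and Tween-20, using rat TrxR1, 400 uM NADPH and 400 uM selenite (final). A fall in initial NADPH fluorescence relative to background marked substrate behaviour.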

[23] = molecular target: Chromobox protein homolog 1 (Homo sapiens) (UniProt P83916); assay: qHTS Validation Assay for Inhibitors of HP1-beta Chromodomain Interactions with Methylated Histone Tails (AID 488953);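 also: loss of AlphaScreen luminescence from HP1-beta binding biotinylated H3K9me3 peptide; % is scaled to controls: 0 for no effect and ±100 for the full control effect; nearly all actives have a fitted effect of over 50% in size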
Procedure, shortened: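 HP1-beta (50 nM) was preincubated 30 min at room temperature with biotinylated H3(1-18)K9me3 peptide (50 nM) in PBS pH 7.4, 0.01% Tween-20, then with compounds 30 min. AlphaScreen signal was read after streptavidin donor/nickel chelate acceptor beads (10 ug/mL final).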

[24] = molecular target: D(1A) dopamine receptor (Homo sapiens) (UniProt P21728); assay: HTS Assay for Allosteric Agonists of the Human D1 Dopamine Receptor: Primary Screen for Agonists (AID 488981); also: 0% is about no effect
Sequence of D(1A) dopamine receptor (Homo sapiens) (P21728 whole entry, looked up): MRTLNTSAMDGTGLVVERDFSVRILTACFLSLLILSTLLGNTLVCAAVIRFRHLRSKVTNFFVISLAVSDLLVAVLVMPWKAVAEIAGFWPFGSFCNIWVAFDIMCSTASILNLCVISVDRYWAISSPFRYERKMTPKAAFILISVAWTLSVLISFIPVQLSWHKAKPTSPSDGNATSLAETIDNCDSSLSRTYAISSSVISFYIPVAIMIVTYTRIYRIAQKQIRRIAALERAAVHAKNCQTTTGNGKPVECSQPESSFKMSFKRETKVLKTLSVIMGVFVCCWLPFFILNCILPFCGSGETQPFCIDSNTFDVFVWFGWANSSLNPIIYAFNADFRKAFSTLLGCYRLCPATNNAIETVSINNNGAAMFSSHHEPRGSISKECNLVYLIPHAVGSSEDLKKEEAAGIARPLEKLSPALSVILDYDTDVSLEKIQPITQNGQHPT
Procedure, shortened: (§1)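 Calcium flux in an inducible, force-coupled HEK293 Trex D1 line (overnight at 30 C): agonist mode is the 180 s kinetic read after compound; potentiator mode is the following 180 s read after dopamine at EC20.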

[25] = molecular target: D(1A) dopamine receptor (Homo sapiens) (UniProt P21728); assay: HTS Assay for Allosteric Agonists of the Human D1 Dopamine Receptor: Primary Screen for Potentiators (AID 488982); also: 0% is about no effect
Procedure, shortened: as §1

[26] = molecular target: D(1A) dopamine receptor (Homo sapiens) (UniProt P21728); assay: HTS Assay for Allosteric Agonists of the Human D1 Dopamine Receptor: Primary Screen for Antagonists (AID 488983);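 also: calcium flux response to an EC80 dopamine challenge measured with no-wash dye; % is scaled to controls: 0 for no effect and ±100 for the full control effect; nearly all actives have a fitted effect of over 65% in size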
Procedure, shortened: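 Tetracycline-induced HEK293 T-REx cells expressing force-coupled D1 were plated overnight at 30 C, dye-loaded for calcium, and read kinetically. Compounds were pinned in, then an EC80 dopamine challenge followed after 180 s to reveal antagonism.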

[27] = Validation screen for small molecules that induce genotoxicity in human embryonic kidney (HEK293T) cells expressing luciferase-tagged ELG1 (AID 493106); also: 0% is about no effect
Procedure, shortened: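 HEK293T cells expressing luciferase-tagged ELG1 were exposed to compound or DMSO vehicle for 16 hr at 37 °C, 5% CO2. Genotoxic stress raises ELG1 levels, so increased luciferase signal after ONE-Glo addition and 30 min at room temperature marks hits.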

[28] = molecular target: ATPase family AAA domain-containing protein 5 (Homo sapiens) (UniProt Q96QE3); assay: Validation screen for small molecules that inhibit ELG1-dependent DNA repair in human embryonic kidney (HEK293T) cells expressing luciferase-tagged ELG1 (AID 493107);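 also: cells co-treated with the DNA-damaging agent 5-fluorouridine alongside compound; % is scaled to controls: 0 for no effect and ±100 for the full control effect; inhibitors lower the ELG1-luciferase luminescence signal; nearly all actives have a fitted effect of over 70% in size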
Sequence of ATPase family AAA domain-containing protein 5 (Homo sapiens) (Q96QE3 whole entry, looked up, the tested form may be a part): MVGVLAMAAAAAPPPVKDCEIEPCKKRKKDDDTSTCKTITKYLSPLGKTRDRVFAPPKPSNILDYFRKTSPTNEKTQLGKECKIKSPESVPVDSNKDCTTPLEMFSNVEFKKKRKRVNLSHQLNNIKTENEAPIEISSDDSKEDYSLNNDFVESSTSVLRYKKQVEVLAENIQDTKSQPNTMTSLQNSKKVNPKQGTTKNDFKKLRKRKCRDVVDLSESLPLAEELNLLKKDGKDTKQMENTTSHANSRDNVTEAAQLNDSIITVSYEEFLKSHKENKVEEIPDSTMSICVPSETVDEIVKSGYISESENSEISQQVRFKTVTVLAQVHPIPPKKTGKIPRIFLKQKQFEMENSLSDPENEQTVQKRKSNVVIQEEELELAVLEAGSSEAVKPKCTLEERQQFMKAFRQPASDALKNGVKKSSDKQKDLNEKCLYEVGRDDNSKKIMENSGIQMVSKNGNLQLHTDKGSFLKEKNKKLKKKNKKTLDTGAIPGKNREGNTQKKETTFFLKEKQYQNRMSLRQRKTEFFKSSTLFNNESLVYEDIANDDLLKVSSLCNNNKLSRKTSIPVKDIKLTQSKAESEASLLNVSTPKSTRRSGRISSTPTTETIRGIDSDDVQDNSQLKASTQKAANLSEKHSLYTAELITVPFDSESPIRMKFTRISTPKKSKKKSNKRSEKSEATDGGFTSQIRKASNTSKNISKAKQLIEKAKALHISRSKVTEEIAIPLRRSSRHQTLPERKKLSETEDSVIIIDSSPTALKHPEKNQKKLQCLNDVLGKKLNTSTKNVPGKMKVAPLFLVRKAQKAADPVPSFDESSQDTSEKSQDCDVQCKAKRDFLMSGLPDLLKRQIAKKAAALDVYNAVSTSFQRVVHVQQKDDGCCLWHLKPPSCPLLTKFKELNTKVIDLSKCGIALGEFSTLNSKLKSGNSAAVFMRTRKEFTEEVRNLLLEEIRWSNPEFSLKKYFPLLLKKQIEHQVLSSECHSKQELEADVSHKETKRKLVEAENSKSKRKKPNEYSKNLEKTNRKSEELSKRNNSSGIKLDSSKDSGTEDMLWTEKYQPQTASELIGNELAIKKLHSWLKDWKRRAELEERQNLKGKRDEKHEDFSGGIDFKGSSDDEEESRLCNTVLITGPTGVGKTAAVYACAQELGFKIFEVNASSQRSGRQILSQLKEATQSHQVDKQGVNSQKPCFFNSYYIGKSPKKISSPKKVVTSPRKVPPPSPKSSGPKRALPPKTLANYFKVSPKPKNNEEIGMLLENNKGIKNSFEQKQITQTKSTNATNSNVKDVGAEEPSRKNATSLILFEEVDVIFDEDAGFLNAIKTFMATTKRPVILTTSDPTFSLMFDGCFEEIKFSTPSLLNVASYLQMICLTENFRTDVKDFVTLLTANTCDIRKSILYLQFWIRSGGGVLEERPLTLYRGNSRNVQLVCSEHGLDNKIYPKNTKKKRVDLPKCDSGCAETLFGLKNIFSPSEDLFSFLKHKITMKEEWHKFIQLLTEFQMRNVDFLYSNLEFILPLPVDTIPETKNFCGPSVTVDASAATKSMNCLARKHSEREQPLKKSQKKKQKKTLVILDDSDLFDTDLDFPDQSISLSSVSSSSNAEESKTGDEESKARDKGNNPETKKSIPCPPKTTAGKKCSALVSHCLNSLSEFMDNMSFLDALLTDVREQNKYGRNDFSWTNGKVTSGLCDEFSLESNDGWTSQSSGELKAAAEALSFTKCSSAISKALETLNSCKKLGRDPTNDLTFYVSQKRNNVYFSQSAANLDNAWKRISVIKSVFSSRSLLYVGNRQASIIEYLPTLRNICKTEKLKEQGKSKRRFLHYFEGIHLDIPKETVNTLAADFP
Procedure, shortened: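 HEK293T cells expressing luciferase-tagged ELG1 were co-treated with 5-fluorouridine and compound or DMSO for 16 hr at 37 °C, 5% CO2. Luciferase activity was then read with ONE-Glo after 30 min at room temperature; suppressed signal indicates blocked ELG1 function.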

[29] = Nrf2 qHTS screen for inhibitors: Validation (AID 493153; active = well fitted inhibition curve with a large enough effect in the main read-out, with a control signal flat, not every such curve was filed as active; as to activity change, negative = inhibition: % of control where 0% means no effect); settings: viability change: measured here: cytotoxicity max response
Procedure, shortened: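 A549 cells carrying an ARE-driven firefly luciferase reporter, in 5% FBS OPTI-MEM, were treated with compounds in concentration-response for 18-24 h at 37°C. Viability was read by CellTiter-Fluor fluorescence, then Nrf2 activity by luciferase luminescence.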

CC[N+](CC)(CC)CC
-5.41%: viability change [29]
inactive: activity change, negative = inhibition [1] -0.239% | Potency [2] | activity change, negative = inhibition [3] -10.5% | Potency [4] > 46 µM | Potency [5] > 46 µM | Potency [6] | outcome [7] | Potency [8] | Potency [9] | Potency [10] | outcome [11] | outcome [12] | outcome [13] | outcome [14] | Potency [15] | Potency [16] | Potency [17] | Potency [18] | outcome [19] | outcome [20] | outcome [21] | outcome [22] | Potency [23] | outcome [24] | outcome [25] | outcome [26] | Potency [27] | Potency [28] | outcome [29]

Reference: PubChem BioAssay (NCATS)
